# Experimental data taken from PubChem BioAssay (NCATS).
# Records with an inconclusive call do not appear. Calls of active or inactive are those of the source. Calls come from the whole dose curve; as a rule, active = well fitted cell-killing curve with a large enough effect; inconclusive = small, poorly fitted or top-dose-only effect, or effect the other way; inactive = flat fitted curve, though single readings scatter.
# Assay: MultiTox-Fluor Cytotoxicity Assay - LYMP1-002 - Live Cells (AID 955)
# Conditions: LYMP1-002 lymphoblastoid live-cell protease fluorescence viability; series mostly up to 46.1 µM
# Description: NIH Chemical Genomics Center [NCGC]
# NIH Molecular Libraries Screening Centers Network [MLSCN]
# National Institutes of Environmental Health Sciences [NIEHS]
# National Toxicology Program [NTP]
# We have developed a 1536-well cell-based assay for quantitative high throughput screening (qHTS) against a number of cell lines to determine in vitro cytotoxicity of small molecules. This particular assay uses a human lymphoblastoid cell line (LYMP1-002) purchased from Coriell Institute.
# NCGC Assay Protocol Summary:
# The MultiTox-Fluor Cytotoxicity Assay (Promega) is a homogeneous method to simultaneously measure the relative number of live and dead cells in culture by detecting changes in cell membrane integrity. There are two fluorogenic peptide substrates in the assay reagent. Viable cells are determined when the cell-permeant substrate (GF-AFC) enters the cell and is cleaved by protease from live cells resulting in liberated fluorophore. This live-cell protease activity restricted to viable cells is proportional to cell number. The dead cells are determined by using fluorogenic cell-impermeant peptide substrate (bis-AAF-R110) which cleaved by dead cell proteases leaking from damaged cell membrane.
# Using the MultiTox-Fluor Cytotoxicity Assay, the relative number of live cells was measured in the lymphoblastoid cell line with complete culture medium following compound treatment for 16 hours. The assay was performed in opaque black Kalypsys 1536-well plates. In the screen, tetraoctylammonium bromide was used as positive control. Library compounds were measured for their ability to cause acute toxicity in the cell line, as reflected by a decrease in live cell protease activity, in a concentration-dependent manner. […] AC50 values were determined from concentration-response data modeled with the standard Hill equation.
# qHTS protocol for MultiTox-Fluor Cytotoxicity assay
# [Step] [Parameter] [Value] [Description]
# 1. Reagent; 5 uL; 2500 lymphoblastoid cells/well
# 2. Time; 5 hr; 37 C incubation
# 4. Controls; 23 nL; Tetraoctylammonium bromide 6.4pM to 92 uM
# 5. Time; 16 hr; 37 C incubation
# 6. Reagent; 5 uL; MuliTox-Fluor Assay reagent
# 7. Time; 60 min; Room Temperature
# 8. Detection; live-cell fluorescence (Ex/Em=405/510); EnVision plate reader
# Keywords: cell viability, cytotoxicity, lymphoblastoid cell line, fluorescence, NTPHTS, NTPHTS_NCGC, NIEHS, EPA, DSSTox, MLSMR, MLSCN, NIH Roadmap, qHTS, NCGC
row,Structure (SMILES),outcome
1,CC(=O)/C=C/c1ccccc1,inactive
2,CCOc1cc(C=O)ccc1O,inactive
3,O=Cc1ccccc1,inactive
4,Oc1ccccc1Cl,inactive
5,COC(=O)c1ccccc1C(=O)OC,inactive
6,c1ccc2c(c1)-c1cccc3cccc-2c13,inactive
7,CC(C)(c1ccc(OCC2CO2)cc1)c1ccc(OCC2CO2)cc1 (stereo not drawn),inactive
8,c1ccc(Nc2ccc3ccccc3c2)cc1,inactive
9,CCOC(=O)c1ccccc1N,inactive
10,COC1=CC(=O)OC(CCc2ccc3c(c2)OCO3)C1 (stereo not drawn),inactive
11,Oc1c(Cl)c(Cl)c(Cl)c(Cl)c1Cl,inactive
12,CC(C)COC(=O)c1ccccc1C(=O)OCC(C)C,inactive
13,Cc1ccccc1O,inactive
